# The panel holds about 83,000 compounds, 20% with a hit somewhere; the sample as a whole holds those more often.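 Method: cells in 96-well plates; compound added at one concentration; 48 h incubation; percent growth measured; values under 10 scored active.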 Unmarked numbers belong to inactive results. The source made the active and inactive calls.
# Test system: HL-60(TB) leukemia
# Assay: NCI-60 one-dose screen, 48 h (100 = growth as untreated, 0 = no growth, -100 = all killed)
# Details: 10 µM unless noted
row,Compound,growth
1,Clc1ccc(C(SCc2ccccc2)SCc2ccccc2)cc1,97.6%
2,Clc1nc(N2CCC[N+]3(CC2)CC[N+]2(CCCNCC2)CC3)nc(N2CCC[N+]3(CC2)CC[N+]2(CCCNCC2)CC3)n1 (centres undefined),97%
3,Cc1ccc2c(C(C[N+](=O)[O-])c3ccccc3)c(-c3ccccc3)[nH]c2c1 (centres undefined),-10.4% [9.5 µM] (active)
4,CN(C)C(CNc1oc(-c2cccc3ccccc23)nc1C#N)c1ccco1 (centres undefined),74.1%
5,COC(=O)c1nc(-c2ccc(C)cc2)oc1Sc1ccc(C)cc1,91.4%
6,Cc1ccc(S(=O)(=O)OC[C@@]2(C)CC[C@]3(C)CC[C@]4(C)C(=C3C2)C=C[C@@H]2[C@@]3(C)CCCNC(C)(C)[C@@H]3CC[C@]24C)cc1,-58.4% (active)
7,COc1cc(/C=C/c2cc(/C=C/c3ccc(O)c(OC)c3)n(C(=O)c3ccc(Cl)cc3)n2)ccc1O,-12.4% (active)
8,COc1ccc(C/C(C)=C(/c2ccc(OCCN3CCCCCC3)cc2)c2ccc(OC(=O)c3ccccc3)cc2)cc1,68.7%
9,COc1ccc(-c2ccc(O)c(C(=O)/C=C/c3cc(OC)c(OC)c(OC)c3)c2)cc1,54.5%
10,Cn1ccc2c3c(ccc21)CC3=O,113%
11,COc1cc(C(=O)CCCl)ccc1O,95.8%
12,CCCCN(CCCC)CCC(=O)c1ccc(OC)c2ccccc12,81.1%
13,CC(C)(C)C(=O)OCOP(=O)(OCOC(=O)C(C)(C)C)C1CC(O)N(O)C1=O (centres undefined),13.1%
14,Cc1cccc2c1O/C(=C\c1ccc([N+](=O)[O-])o1)C2=O,-25.7% (active)

# Source: PubChem BioAssay (NCI)
